Measured values from PubChem BioAssay (EPA / NIEHS).
“And” between values parts separate entries of the source, which are not always exact repeats. Equal values may be shown once. Records with an inconclusive call do not appear. The source made the active and inactive calls. How the source made its calls, unless noted: active means hit-call score of the fitted dose curve at least 0.9, where 1 is the maximum; inactive means score below 0.9.

Columns and labels:
[1] = ACEA_ER_80hr: ACEA Biosciences xCELLigence Real-Time Cell Analysis on Estrogen Receptor Agonism for Proliferation (AID 2282667; active means hit-call score of the fitted dose curve at least 0.9, where 1 is the maximum); details: T47D proliferation, impedance (xCELLigence), 80 h
Procedure, shortened: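 Impedance readout (RT-CES) of T47D proliferation at 80 h post-dose; gain of signal vs DMSO baseline. Compounds: 8 conc, 1:4 serial, top 100 uM final, ≤0.5% DMSO; biological duplicate.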

[2] = APR_HepG2_CellCycleArrest_24hr: Apredica 24-hour HepG2 Assay for Cell Cycle Arrest (AID 2282905); details: imaging, actives raise or lower the signal;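 further: cell cycle arrest scored as ratio of 2N to 4N nuclear DNA content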
Procedure, shortened: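 Compounds (0.39 to 200 uM, final DMSO 0.5% v/v) are applied to HepG2 cells for 24 hours; cells are then fixed, permeabilized and nuclei labeled with Hoechst 33342. Automated imaging measures DNA content, and activity is fitted in both directions against DMSO.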

[3] = APR_HepG2_NuclearSize_24hr: Apredica 24-hour HepG2 Assay for Nuclear Size (AID 2282907); details: high-content imaging, actives raise or lower the signal
Procedure, shortened: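 Nuclear size is measured by fluorescence high-content imaging of Hoechst-labelled HepG2 nuclei after 24 hr of treatment (0.39–200 uM, 0.5% DMSO). Cells are fixed in 3.7% formaldehyde before staining, and DMSO serves as the baseline for bidirectional curve fitting.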

[4] = APR_HepG2_CellLoss_24hr: Apredica 24-hour HepG2 Assay for Cell Loss (AID 2282908); details: high-content imaging;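 on AC50: fit in both directions so a hit may be cell loss or gain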
Procedure, shortened: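 Nuclear count serves as the viability measure: treated cells are fixed, permeabilized and labelled with Hoechst 33342, and six images per well are analysed to identify valid nuclei. Doses span 0.39–200 uM, and activity in either direction is scored against DMSO.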

[5] = APR_HepG2_MicrotubuleCSK_24hr: Apredica 24-hour HepG2 Assay for Microtubule CSK Stabilty (AID 2282909); details: HepG2 microtubule cytoskeleton imaging, actives raise or lower the signal
Procedure, shortened: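 Compounds were applied to HepG2 cells for 24 hours across 0.39–200 uM in duplicate, with final DMSO at 0.5% v/v. Fixed, permeabilized cells were labeled for alpha-tubulin and nuclei, and tubulin fluorescence was quantified by imaging, fitted bidirectionally against DMSO.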

[6] = APR_HepG2_MitoticArrest_24hr: Apredica 24-hour HepG2 Assay for Mitotic Arrest (AID 2282910); details: high-content imaging, actives raise or lower the signal
Procedure, shortened: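 HepG2, 24 hr dosing, 0.39–200 uM, 0.5% DMSO final. Formaldehyde-fixed, Triton-permeabilised, anti-phospho-histone H3 plus Hoechst. ArrayScan imaging at 20x; bidirectional fit vs DMSO baseline.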

[7] = APR_HepG2_MitoMembPot_24hr: Apredica 24-hour HepG2 Assay for Mitochondrial Membrane Potential (AID 2282911); details: imaging, actives raise or lower the signal
Procedure, shortened: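 HepG2, 24 hr dosing, 10 concentrations 0.39–200 uM, 0.5% DMSO final. Live-cell MitoTracker Red CMXRos 250 nM 30 min, then 3.7% formaldehyde fix. HCS fluorescence imaging, 20x; bidirectional fit vs DMSO baseline.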

[8] = APR_HepG2_MitoMass_24hr: Apredica 24-hour HepG2 Assay for Mitochondrial Mass (AID 2282912); details: high-content imaging, actives raise or lower the signal
Procedure, shortened: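 After 24 hr of treatment at 0.39 to 200 uM, HepG2 cells take up 250 nM MitoTracker Red CMXRos for 30 min and are then fixed with 3.7% formaldehyde. Per-well images are quantified, and any change in either direction is scored against solvent.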

[9] = APR_HepG2_p53Act_24hr: Apredica 24-hour HepG2 Assay for p53 Activation (AID 2282913); details: high-content imaging, actives raise or lower the signal;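 further: p53 protein immunofluorescence averaged per cell in HepG2 with Hoechst nuclei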
Procedure, shortened: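 Read-out: Cy5 immunofluorescence for p53 in fixed, permeabilized HepG2, imaged by HCS with Hoechst-defined nuclei. Dosing was 24 hr at 0.39–200 uM in 0.5% DMSO. Curves were fitted bidirectionally relative to DMSO.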

[10] = APR_HepG2_CellCycleArrest_72hr: Apredica 72-hour HepG2 Assay for Cell Cycle Arrest (AID 2282914); details: high-content imaging, actives raise or lower the signal
Procedure, shortened: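 HepG2, 72 hr exposure, 10-point 0.39–200 uM, duplicate, 0.5% DMSO final. Fix 3.7% formaldehyde 30 min RT, Triton X-100 0.5%, Hoechst 33342 2 ug/mL. ArrayScan 20x, six fields/well; DNA content per nucleus; bidirectional fit vs DMSO.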

[11] = APR_HepG2_CellLoss_72hr: Apredica 72-hour HepG2 Assay for Cell Loss (AID 2282915); details: high-content imaging
Procedure, shortened: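 HepG2 cells exposed 72 h to compound at 0.39–200 uM (10 concentrations, duplicate) in 0.5% DMSO. Fixed with 3.7% formaldehyde and Hoechst 33342-stained. Imaged at 20x; nuclear count gives cell number, fitted bidirectionally versus DMSO.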

[12] = APR_HepG2_P-H2AX_72hr: Apredica 72-hour HepG2 Assay for H2AX Phosphorylation (AID 2282916); details: imaging, actives raise or lower the signal;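 further: phospho-histone H2A.x immunostain intensity per cell marking DNA damage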
Procedure, shortened: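 Human hepatoma HepG2 cells are dosed across ten concentrations (0.39 to 200 uM, 0.5% v/v DMSO) and incubated 72 hr. Phospho-histone H2A.x is then detected by antibody staining alongside c-Jun and Hoechst, and quantified by automated fluorescence imaging.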

[13] = APR_HepG2_MitoMembPot_72hr: Apredica 72-hour HepG2 Assay for Mitochondrial Membrane Potential (AID 2282917); details: imaging, actives raise or lower the signal
Procedure, shortened: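 HepG2 cells dosed 72 hr with compound at 0.39–200 uM in duplicate, 0.5% v/v DMSO final. Mitochondria stained with 250 nM MitoTracker Red CMXRos for 30 min before formaldehyde fixation, imaged by high-content fluorescence; bidirectional fit versus DMSO.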

[14] = APR_HepG2_MitoticArrest_72hr: Apredica 72-hour HepG2 Assay for Mitotic Arrest (AID 2282918); details: high-content imaging, actives raise or lower the signal
Procedure, shortened: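 HepG2, 72 hr exposure, 0.39–200 uM in duplicate, 0.5% v/v DMSO final. Formaldehyde-fixed, Triton-permeabilized, anti-phospho-histone H3/FITC plus Hoechst. ArrayScan imaging at 20x; curves fit bidirectionally against DMSO baseline.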

[15] = APR_HepG2_MicrotubuleCSK_72hr: Apredica 72-hour HepG2 Assay for Microtubule CSK Stabilty (AID 2282919); details: HepG2 microtubule cytoskeleton, high-content imaging, actives raise or lower the signal
Procedure, shortened: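 HepG2, 72 hr cmpd exposure, 0.39–200 uM (10 pts, duplicate), 0.5% DMSO. 3.7% formaldehyde fix, 0.5% Triton perm, anti-alpha-tubulin/Cy5 plus Hoechst. HCS fluorescence intensity; bidirectional fit vs DMSO baseline; taxol as positive control.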

[16] = APR_HepG2_P-H2AX_24hr: Apredica 24-hour HepG2 Assay for H2AX Phosphorylation (AID 2282920); details: high-content imaging, actives raise or lower the signal
Procedure, shortened: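 HCS fluorescence imaging of phospho-H2A.x immunostain (with Hoechst 33342 nuclear counterstain) in HepG2 after 24 hr compound exposure; 10 concentrations, 0.39–200 uM, duplicate wells, 0.5% v/v DMSO. Gain or loss of signal fitted relative to DMSO baseline.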

[17] = APR_HepG2_StressKinase_24hr: Apredica 24-hour HepG2 Assay for Stress Kinase (AID 2282922); details: HepG2 stress kinase (phospho-c-Jun) imaging, actives raise or lower the signal
Procedure, shortened: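 Read-out: phospho-c-Jun immunofluorescence (Cy3 secondary) quantified by high-content imaging at 20x, nuclei defined by Hoechst 33342. Human HepG2 liver cells dosed 24 hr, 0.39–200 uM, DMSO 0.5% v/v; gain or loss of signal fitted relative to DMSO.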

[18] = APR_HepG2_p53Act_72hr: Apredica 72-hour HepG2 Assay for p53 Activation (AID 2282923); details: high-content imaging, actives raise or lower the signal;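 further: average cellular p53 protein immunofluorescence intensity in HepG2 cells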
Procedure, shortened: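 Imaging-based endpoint: after 72 hr compound exposure (up to 200 uM, 0.5% DMSO), fixed and permeabilized monolayers were labelled with anti-p53 antibody and imaged; signal change in either direction was fitted relative to DMSO controls.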

[19] = APR_HepG2_MitoMass_72hr: Apredica 72-hour HepG2 Assay for Mitochondrial Mass (AID 2282924); details: high-content imaging, actives raise or lower the signal;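 further: MitoTracker Red CMXRos stain intensity per cell imaged as mitochondrial mass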
Procedure, shortened: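 Read-out: MitoTracker Red fluorescence intensity from automated imaging (20x, six fields per well) in human HepG2 liver cells. Dosing ran 72 hr, 0.39–200 uM, 0.5% DMSO; bidirectional curve fitting versus DMSO baseline.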

[20] = APR_HepG2_StressKinase_72hr: Apredica 72-hour HepG2 Assay for Stress Kinase (AID 2282921); details: HepG2 stress kinase (phospho-c-Jun) imaging, actives raise or lower the signal
Procedure, shortened: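 After a 72 h compound treatment spanning 0.39 to 200 uM, formaldehyde-fixed cells are labelled for phosphorylated c-Jun and nuclei, imaged by automated fluorescence microscopy, and activity is fitted in both directions relative to DMSO controls.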

Measured: AC50

CC(C)(C)c1cccc(C(C)(C)C)c1O
active: [4] 111 µM | [7] 110 µM | [8] 96.1 µM | [9] 100 µM | [10] 112 µM | [11] 113 µM | [13] 100 µM | [16] 57.3 µM
not listed: [20]
inactive: all other assays above

CCCCCCCCCCCCc1ccccc1S(=O)(=O)O
active: [4] 116 µM | [6] 106 µM | [9] 120 µM | [11] 149 µM | [12] 111 µM | [16] 119 µM | [20] 112 µM | [19] 120 µM
not listed: [8] | [14] | [18]
inactive: all other assays above

CC(C)(C)c1cc(C(C)(C)C)c(O)c(C(C)(C)C)c1
active: [1] 10.6 µM | [11] 39.1 µM | [18] 0.357 µM
inactive: all other assays above

C=C(C)C(=O)OCCC(F)(F)C(F)(F)C(F)(F)C(F)(F)C(F)(F)C(F)(F)F
not listed: [8] | [14] | [18]
inactive: all other assays above

Cc1cc(CCN2CCN(c3nsc4ccccc34)CC2)cc2c1NC(=O)CC2(C)C
inactive: [1] | [2] | [3] | [5] | [7] | [10] | [13] | [17]
active: [4] 28.6 µM | [6] 15.7 µM | [8] 22.2 µM | [9] 18.2 µM | [11] 30.9 µM | [12] 11.2 µM | [14] 39.7 µM | [15] 37.6 µM | [16] 22 µM | [18] 33.8 µM | [19] 29 µM

CCCCCCCCC(=O)O
not listed: [8] | [14] | [18]
inactive: all other assays above

CCCCCCCCCCCCCC[N+](C)(C)C
active: [1] 128 nM and 101 nM
